Source: PubChem (several laboratories)
SMARCA2 activ – increases SMARCA2 function in MMTV reporter cells. MG213 cells, MMTV-luciferase reporter, dexamethasone, overnight. activation, % at 9.1 µM. 370,000 tested, 1% active. AID 652017; in the data active = activation above about 7.8%
esBAF inh – SWI/SNF esBAF complex inhibition; mouse ES cells, Bmi1-luciferase knock-in reporter, 24 h; 100% = twice the neutral-well signal; 350,000 tested, 2% active; reporter increase, % at 12.5 µM; in the data active = activation above about 40%; inconclusive = no clear call, values can overlap the other calls;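 also: a rise in the Bmi1 reporter signal indicates esBAF inhibition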
NadD block – NadD (S. aureus) enzyme inhibition; purified NadD enzyme, colorimetric absorbance read-out; inhibition, % at 20 µM; 360,000 tested, 0.78% active; in the data active = inhibition above about 26%
Vif imaging – HIV Vif inhibition; HEK293T cells, Vif self-association by quenched fluorescence, imaging, 24 h; inhibition, % at 7.49 µM; 340,000 tested, 0.35% active; AID 602346; in the data active = inhibition above about 50%, passing the limit was not always enough; inconclusive = no clear call, values can overlap the other calls; inactive = below about 31%
SKN-1 inh – C. elegans SKN-1 inhibition. 360,000 tested, 0.49% active. AID 624304. C. elegans VP596 Pgst-4::GFP/RFP ratio, acrylamide-induced, 24 h. inhibition, % at 21.8 µM;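 active = interference check ratio from 0.5 to 1.5 plus GFP to RFP signal ratio inhibition reaching or exceeding a fixed threshold, cut at about 30% in these data, passing the limit was not always enough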
GRIN3A LBD mod – modulates the human NR3A ligand-binding domain; 340,000 tested, 2.5% active; NR3A LBD differential scanning fluorimetry, Tm shift; 0% = protein alone, 100% = glycine-bound protein; AID 1259313; Tm shift relative to glycine control, % at 25 µM;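 active = melting temperature shift of at least 10% of the positive control shift, at one fixed dose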
Each line names hits and unclear results; the compound was inactive in the other large screens. Rows were chosen to be rich in hits. Some 5.2% of all compounds tested hit in one or more screens of this group.

Cc1cccc(NC(=O)CSc2nnc(-c3ccccc3C)o2)c1	esBAF inh 44
O=C(Nc1ccc(F)cc1)c1oc2ccccc2c1NC(=O)C1CCCC1	GRIN3A LBD mod 13 (no result: SMARCA2 activ, esBAF inh)
O=c1cc(-c2ccc3c(c2)OCCO3)oc2ccc(Cl)cc12	GRIN3A LBD mod 12
Cc1ccc(-c2csc(NC(=O)c3ccc(C)o3)n2)cc1	none (no result: esBAF inh)
CC(=O)Nc1ccc(NC(=O)c2cc(-n3cnnc3)ccc2Cl)cc1	none
O=C(N/N=C/c1sc(N2CCOCC2)nc1-c1ccccc1)c1ccccc1F	none (no result: SMARCA2 activ, esBAF inh, NadD block, Vif imaging, SKN-1 inh)
CS(=O)(=O)N1C[C@H](O)COC[C@@H]2O[C@H](CC(=O)NCc3ccc(-c4ccccc4)cc3)CC[C@H]21	none (no result: SMARCA2 activ, NadD block, Vif imaging, SKN-1 inh, GRIN3A LBD mod)
Cc1cc2cc(CCNC(=O)c3cccs3)c(=O)[nH]c2cc1C	esBAF inh 81.7
CCn1cc(Br)c(C(=O)Nc2ccc(F)c(Cl)c2)n1	esBAF inh 58, GRIN3A LBD mod 15
CCSC1=N/C(=C\c2ccc(C(=O)O)cc2)C(=O)S1	GRIN3A LBD mod 20
O=C(N[C@H]1CC[C@@H](CC(=O)N2CCc3ccccc3C2)O[C@@H]1CO)C1CC1	none (no result: SMARCA2 activ, NadD block, Vif imaging, SKN-1 inh, GRIN3A LBD mod)
Brc1cccc(Cn2c(-c3cncs3)nc3ccccc32)c1	none
O=C(CSc1ccc(Cl)cc1)Nc1cccc(-c2nnc(-c3ccco3)o2)c1	GRIN3A LBD mod 11
C[C@H]1CN([C@@H](C)CO)C(=O)c2cc(NC(=O)c3ccncc3)ccc2O[C@H]1CN(C)C(=O)Nc1ccc(C(F)(F)F)cc1	none (no result: SMARCA2 activ, NadD block, Vif imaging, SKN-1 inh, GRIN3A LBD mod)
CC(C)c1c(C(=O)N/N=C/c2ccc(OCc3ccccc3)cc2)nnn1-c1nonc1N	GRIN3A LBD mod 32
COC(=O)c1sccc1NC(=O)Nc1cccc(F)c1	GRIN3A LBD mod 10 (no result: esBAF inh, Vif imaging)
O=C(COc1ccc2c(c1)CCC2)Nc1ccccn1	esBAF inh 51
CCn1c(O)c(/C=C2\C=Nc3ccccc32)sc1=Nc1ccc(C)cc1	GRIN3A LBD mod 17.9
COc1ccc(CNC(=O)C[C@@H]2C[C@@H]3c4cc(NC(=O)C5CCC5)ccc4O[C@@H]3[C@H](CO)O2)cc1	none (no result: SMARCA2 activ, NadD block, Vif imaging, SKN-1 inh, GRIN3A LBD mod)
CC(NC(=O)CN1CCN(c2ccc(Cl)cc2)CC1)c1ccccc1 (centres undefined)	none
Cc1nc(-c2ccc(NC(=O)c3ccccc3C)cc2)cs1	esBAF inh 85.7
O=C(Nc1ccc(NC(=O)c2sc3ccccc3c2Cl)cc1)c1ccco1	GRIN3A LBD mod 29 (no result: esBAF inh)
CC(C)Cn1cnc2c(SCc3ccccc3)nc(N)nc21	esBAF inh 76
NCC[C@H]1CC[C@@H](NC(=O)CCN2CCCCC2)[C@H](CO)O1	none (no result: SMARCA2 activ, NadD block, Vif imaging, SKN-1 inh, GRIN3A LBD mod)
Cc1ccn2cc(-c3ccc(NC(=O)c4ccco4)cc3)nc2c1	GRIN3A LBD mod 29
CNc1oc(C)nc1S(=O)(=O)c1ccccc1	GRIN3A LBD mod 15 (no result: Vif imaging)
COc1ccc(C2C3=C(N=C4SCC(=O)N42)c2ccccc2CC3)cc1OC (centres undefined)	SKN-1 inh 48 (no result: Vif imaging)
O=C(O)COc1ccc2occ(C(=O)c3ccccc3)c2c1	none (no result: SMARCA2 activ)
O=C(CSc1n[nH]c(-c2ccco2)n1)Nc1ccc(Br)cc1	GRIN3A LBD mod 14
Cc1nc2ccc(NC(=O)c3ccc(C)c(S(=O)(=O)N4CCOCC4)c3)cc2s1	GRIN3A LBD mod 13
COc1ccc(/C=C/C(=O)NC(C)(C)C)cc1S(=O)(=O)N1CCOCC1	none (no result: esBAF inh)
CC(=O)c1ccc(NC(=O)c2ccc(NC(=O)CCS(=O)(=O)c3cccs3)cc2)cc1	GRIN3A LBD mod 20.5
O=c1[nH]c(O)c(/C=C2\C=Nc3ccccc32)[nH]1	GRIN3A LBD mod 31.2
O=C(COc1ccc(F)cc1)Nc1nc2c(s1)CCCC2	esBAF inh inconclusive, GRIN3A LBD mod 14
CCOCCCNC(=O)C1CCN(Cc2ccc(OCc3ccccc3)c(OC)c2)CC1	none
C[C@@H]1CN([C@H](C)CO)C(=O)c2cc(NS(C)(=O)=O)ccc2O[C@@H](C)CCCCO[C@@H]1CN(C)Cc1ccc2c(c1)OCO2	none (no result: SMARCA2 activ, NadD block, Vif imaging, SKN-1 inh, GRIN3A LBD mod)
C[C@@H]1CN([C@@H](C)CO)C(=O)c2cc(C3=CCCCC3)cnc2O[C@@H]1CN(C)Cc1ccccc1	none (no result: SMARCA2 activ, NadD block, Vif imaging, SKN-1 inh, GRIN3A LBD mod)
COCC(=O)Nc1ccc2c(c1)[C@H]1C[C@@H](CC(=O)N[C@@H](C)c3ccccc3)O[C@@H](CO)[C@H]1O2	none (no result: SMARCA2 activ, NadD block, Vif imaging, SKN-1 inh, GRIN3A LBD mod)
COc1ccc(OC)c(-c2nnc3n2N=C(c2ccc(OC)c(OC4CCCC4)c2)CS3)c1	none (no result: Vif imaging)
C[C@H]1CN([C@@H](C)CO)S(=O)(=O)c2ccc(C3=CCCCC3)cc2O[C@@H]1CN(C)S(=O)(=O)c1cn(C)cn1	none (no result: SMARCA2 activ, NadD block, Vif imaging, SKN-1 inh, GRIN3A LBD mod)
O=C(c1cccs1)N1CCN(c2ncc(C(F)(F)F)cc2Cl)CC1	GRIN3A LBD mod 11
O=C(C[C@@H]1CC[C@@H]2[C@H](COC[C@@H](O)CN2Cc2cccc(-c3ccncc3)c2)O1)N1CCOCC1	none (no result: SMARCA2 activ, NadD block, Vif imaging, SKN-1 inh, GRIN3A LBD mod)
CN(C)S(=O)(=O)c1cc(NC(=O)CSc2nn(-c3ccc(Cl)cc3)c(=S)s2)ccc1Cl	GRIN3A LBD mod 16 (no result: esBAF inh)
